The values below come from PubChem BioAssay (NCI).

Compounds without any hit were thinned out: in the full panel of roughly 83,000, 20% have a hit.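 The endpoint reported here, percent growth, reads 100 for growth as untreated, 0 for no net growth and -100 for all cells dead.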 Values without a mark were called inactive. Calls of active or inactive are those of the source. Rule for the calls: active = growth percent below 10; inactive = the rest.

Assay in all cases: NCI-60 one-dose screen, 48 h (100 = growth as untreated, 0 = no growth, -100 = all killed)
For one assay, the system named is NCI-H23 lung. The note with it: 10 µM unless noted.
In another assay the test system is NCI-H226 lung. The note with it: 10 µM unless noted.
In another assay the test system is MDA-MB-231 breast. The note with it: 10 µM unless noted.
The subject of the next assay is SF-268 CNS. The note with it: 10 µM unless noted.
The next assay has as its system SF-539 CNS. The settings on record: 10 µM unless noted.
Another assay concerns HCT-15 colon. The settings on record: 10 µM.
The test system of another assay is HT29 colon. The note with it: 10 µM unless noted.
A further assay deals with SNB-75 CNS. The note with it: 10 µM unless noted.
Another assay relates to PC-3 prostate. The settings on record: 10 µM unless noted.
The next assay has as its system SK-MEL-5 melanoma. The settings on record: 10 µM unless noted.
The test system of another assay is UACC-62 melanoma. The note with it: 10 µM unless noted.
The subject of the next assay is SK-MEL-28 melanoma. The settings on record: 10 µM unless noted.
Another assay relates to SN12C renal. The settings on record: 10 µM unless noted.
Another assay deals with ACHN renal. The note with it: 10 µM unless noted.
Another assay has as its system OVCAR-8 ovarian. The settings on record: 10 µM unless noted.
The subject of a further assay is OVCAR-3 ovarian. The note with it: 10 µM unless noted.
In another assay the test system is NCI/ADR-RES ovarian. The settings on record: 10 µM unless noted.
In another assay the test system is MDA-MB-435 melanoma. The settings on record: 10 µM unless noted.
The subject of a further assay is MCF7 breast. The note with it: 10 µM unless noted.
The test system of another assay is KM12 colon. The note with it: 10 µM unless noted.

For the molecule `CC1=C(SCCC(=O)OCC(=O)NCCC[Te]c2ccccc2)C(=O)c2ccccc2C1=O`, the growth in the assay on NCI-H23 lung was -33.6% (active); in the assay with NCI-H226 lung, -4.17% (active); in the assay on MDA-MB-231 breast, -34.5% (active); in the assay on SF-268 CNS, -13.1% (active); in the assay with SF-539 CNS, -60.3% (active); in the assay with HCT-15 colon it was 10.4%. The growth was 11.2% in the assay on HT29 colon; 19.2% in the assay with SNB-75 CNS; -9.1% (active) in the assay with PC-3 prostate; -61.4% (active) in the assay on SK-MEL-5 melanoma; 2.51% (active) with UACC-62 melanoma; -11.4% (active) with SK-MEL-28 melanoma. Moreover, the growth in the assay with SN12C renal is 7.58% (active); with ACHN renal, 12.4%; with OVCAR-8 ovarian it was 5.76% (active); in the assay on OVCAR-3 ovarian it was -25.6% (active); in the assay on NCI/ADR-RES ovarian it was -10.5% (active); in the assay with MDA-MB-435 melanoma, 4.67% (active). The values for the growth with MCF7 breast and in the assay on KM12 colon were 3.85% (active) and 2.96% (active), respectively.
`COC(=O)C1CC2c3ccccc3C1c1ccccc12` (centres undefined): the growth with NCI-H23 lung was 111%; in the assay with NCI-H226 lung it was 92.3%; in the assay on MDA-MB-231 breast, 122%; in the assay with SF-268 CNS, 107%; in the assay with SF-539 CNS, 101%; in the assay with HCT-15 colon it was 91.2%. The growth in the assay with HT29 colon is 106%; with SNB-75 CNS it was 94.5%; in the assay on PC-3 prostate, 66.4%; in the assay with SK-MEL-5 melanoma it was 94%; in the assay with UACC-62 melanoma, 103%; in the assay on SK-MEL-28 melanoma, 109%. Further, the growth is 97.7% with SN12C renal; 97.9% in the assay with ACHN renal; 101% in the assay on OVCAR-8 ovarian; 115% with OVCAR-3 ovarian; 105% in the assay with NCI/ADR-RES ovarian; 107% with MDA-MB-435 melanoma. Moreover, the growth with MCF7 breast is 96.5%; with KM12 colon it was 113%.
In the case of `CC(/C=N/N=C(N)N)=N\N=C(N)N`, the growth was 68.9% with NCI-H23 lung; 95.8% with NCI-H226 lung; 80.2% in the assay with MDA-MB-231 breast; 50.3% in the assay on SF-268 CNS; 51.9% with SF-539 CNS; 100% in the assay with HCT-15 colon. Also, the growth was 65.9% in the assay with HT29 colon; 63.7% in the assay with SNB-75 CNS; 101% in the assay with PC-3 prostate; 137% in the assay on SK-MEL-5 melanoma; 86.7% with UACC-62 melanoma; 87.1% in the assay on SK-MEL-28 melanoma. For the same molecule, the growth in the assay with SN12C renal was 74.2%; in the assay on ACHN renal, 80.9%; with OVCAR-8 ovarian, 58.4%; in the assay with OVCAR-3 ovarian, 57.7%; with NCI/ADR-RES ovarian, 24.9%; in the assay on MDA-MB-435 melanoma, 89.2%. The growth with MCF7 breast is 76.8%; in the assay with KM12 colon it was 40.9%.
For the molecule `C[C@]12CC[C@@H]3c4ccc(OC(=O)Cc5ccc(N(CCCl)CCCl)cc5)cc4CC[C@H]3[C@@H]1CC[C@@H]2OC(=O)Cc1ccc(N(CCCl)CCCl)cc1`, the growth in the assay on NCI-H23 lung was 119%; with NCI-H226 lung it was 92.6%; in the assay with MDA-MB-231 breast, 102%; in the assay with SF-268 CNS, 108%; with SF-539 CNS, 103%; in the assay on HCT-15 colon it was 113%. In addition, the growth with HT29 colon was 117%; with SNB-75 CNS, 84.7%; in the assay on PC-3 prostate, 84.8%; in the assay on SK-MEL-5 melanoma, 87%; in the assay on UACC-62 melanoma it was 88%; in the assay with SK-MEL-28 melanoma, 117%. Moreover, the growth with SN12C renal is 92.3%; with ACHN renal, 109%; in the assay on OVCAR-8 ovarian, 109%; in the assay with OVCAR-3 ovarian, 109%; in the assay on NCI/ADR-RES ovarian, 55.9%; in the assay with MDA-MB-435 melanoma, 112%. For the same molecule, the figures for the growth in the assay with MCF7 breast and in the assay on KM12 colon were 120% and 111%, respectively.
`CC(=O)Oc1ccc(Cl)cc1`: the growth in the assay on NCI-H23 lung is 94.2%; in the assay on NCI-H226 lung it was 91.3%; in the assay on MDA-MB-231 breast, 95.8%; with SF-268 CNS, 83.6%; in the assay on SF-539 CNS it was 89.1%; with HCT-15 colon, 95.1%. For the same molecule, the growth in the assay on HT29 colon is 98.3%; in the assay with SNB-75 CNS, 81.9%; in the assay with PC-3 prostate, 91.3%; in the assay with SK-MEL-5 melanoma, 104%; in the assay on UACC-62 melanoma, 91.9%; in the assay on SK-MEL-28 melanoma, 89.5%. The growth with SN12C renal is 94.6%; in the assay with ACHN renal, 97.5%; in the assay on OVCAR-8 ovarian it was 101%; with OVCAR-3 ovarian, 63.7%; in the assay on NCI/ADR-RES ovarian, 99.1%; in the assay with MDA-MB-435 melanoma it was 101%. Moreover, the growth in the assay on MCF7 breast is 87.4%; with KM12 colon, 86.3%.
In the case of `COC(=O)C(=[N+]=[N-])C(=O)OC`, the growth was 98.1% with NCI-H23 lung; 99.2% in the assay with NCI-H226 lung; 113% in the assay with MDA-MB-231 breast; 106% with SF-268 CNS; 103% in the assay on SF-539 CNS; 105% with HCT-15 colon. For the same molecule, the growth in the assay on HT29 colon was 101%; in the assay with SNB-75 CNS, 80.6%; with PC-3 prostate it was 92.3%; in the assay with SK-MEL-5 melanoma it was 104%; in the assay with UACC-62 melanoma it was 95.3%; in the assay on SK-MEL-28 melanoma, 105%. The growth in the assay on SN12C renal was 98%; with ACHN renal it was 94%; in the assay on OVCAR-8 ovarian, 101%; in the assay on OVCAR-3 ovarian, 118%; with NCI/ADR-RES ovarian it was 108%; in the assay on MDA-MB-435 melanoma it was 100%. The growth is 88.3% with MCF7 breast and 110% with KM12 colon.
On to `COc1ccc(C(=O)c2ccc([As]=O)cc2)cc1` (centres undefined), for which the growth was -43.4% (active) in the assay with NCI-H23 lung; -59.6% (active) with NCI-H226 lung; -71% (active) with MDA-MB-231 breast; -83.5% (active) with SF-268 CNS; -91.6% (active) with SF-539 CNS; -73% (active) in the assay with HCT-15 colon. Also, the growth with HT29 colon is -68.9% (active); with SNB-75 CNS, -97% (active); in the assay on PC-3 prostate, -86.3% (active); in the assay with SK-MEL-5 melanoma it was -99.5% (active); in the assay on UACC-62 melanoma it was -82.1% (active); in the assay with SK-MEL-28 melanoma, -87.1% (active). Moreover, the growth in the assay with SN12C renal was -52.8% (active); in the assay with ACHN renal, -91.8% (active); with OVCAR-8 ovarian, -84.2% (active); in the assay on OVCAR-3 ovarian, -40.4% (active); with NCI/ADR-RES ovarian, -5.33% (active); in the assay with MDA-MB-435 melanoma it was -80.9% (active). In addition, the figures for the growth with MCF7 breast and with KM12 colon were -20.3% (active) and -93.7% (active), respectively.
On to `CCCCCCCC(=O)OCC/C=C/C1OC1C1OC(=O)/C=C\C=C\c2nc(oc2C)/C=C(/C)CCC2OC2C1OC(=O)NC(C)=O` (centres undefined), for which the growth in the assay on NCI-H23 lung is -59.1% (active); with NCI-H226 lung, -37.5% (active); with SF-268 CNS, 5.33% (active); in the assay with SF-539 CNS, -34.1% (active); with HCT-15 colon it was -5.6% (active); in the assay with HT29 colon, 4.62% (active). The growth in the assay with SNB-75 CNS was -35.8% (active); in the assay with PC-3 prostate, -3.27% (active); in the assay on SK-MEL-5 melanoma it was -93.8% (active); in the assay on UACC-62 melanoma, -49.6% (active); with SK-MEL-28 melanoma, -15.3% (active); in the assay on SN12C renal, -99.9% (active). The growth was -16.8% (active) in the assay on ACHN renal; -79.1% (active) in the assay with OVCAR-8 ovarian; 5.74% (active) in the assay on OVCAR-3 ovarian; -33.8% (active) in the assay with NCI/ADR-RES ovarian; 3.24% (active) with MDA-MB-435 melanoma; -39.3% (active) with MCF7 breast. Also, in the assay with KM12 colon, the growth was -74% (active).
